Screening data deposited in PubChem BioAssay by Broad Institute.
Tgondii IFNg: T. gondii growth inhibition with IFN-gamma, primary screen, cell-based; Toxoplasma gondii growth in IFN-gamma-treated host cells; active compounds read low; activity change, negative = inhibition, % (no concentration beside the values); actives 3.8% (n = 69,000); in the data active = activity change below about -70%, passing the limit was not always enough;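 note: host cells are HeLa cells infected with Toxoplasma gondii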
Numbers stand for hits; . = inactive; ! = not confirmed by another sample. Only a selection was taken, and hits are over-represented in it overall.

SMILES	Tgondii IFNg
CN1CCCC(CC2c3ccccc3Sc3ccccc32)C1 (stereo not given)	.
CCCCOc1ccc2c(=O)c(-c3cc(C(=O)OC)oc3C)c(C(F)(F)F)oc2c1C	-108
Cc1cccc(Nc2nc(C(=O)NCc3ccc(N(C)C)cc3)nc3ccccc23)c1	-78
O=C(Cn1ncc2c(N3CCCCCC3)ncnc21)NCc1cc(F)cc(F)c1	.
CN(C)CC(=O)N1CCC2(CCC(COCC3CC3)N2C)CC1 (stereo not given)	.
O=C(NCCOc1ccccc1F)C(=O)N1CCCC1	.
Cc1onc(C(C)C)c1C(=O)N1CCC(c2cc(C(F)(F)F)c3c(N)[nH]nc3n2)CC1	-75
CCC(CC)n1ncc(C)c1NC(=O)CCc1c(C)[nH]c2ccccc2c1=O	.
Cc1oc(-c2ccccc2)nc1Cn1ccn2nc(-c3ccc(F)cc3)cc2c1=O	.
O=C(NCc1cccc(O)c1)Nc1nc(-c2ccncc2)cs1	-73.7
Cc1ccc(C)c(-c2[nH]ncc2CN(C)Cc2cnn(C)c2C)c1	.
Cc1nn(Cc2nc(-c3ccc(NC(=O)c4cccc(F)c4)cc3)oc2C)c(C)c1C	.
Fc1ccccc1CNc1nc(-c2nnc(-c3cccc(Cl)c3)o2)nc2ccccc12	-80
Cc1nc(NCCc2cnccn2)cc(C2CCNCC2)n1	.
Cc1cccc(-c2nc(CCNC(=O)Cc3ccc(Cl)cc3)cs2)c1	.
CCOC(=O)c1nc(Nc2cccc(OC)c2)c2ccccc2n1	.
NC(=O)C1CCN(C(=O)CN2CCN(c3ccnc4cc(Cl)ccc34)CC2)CC1	.
COCCN1CCN(c2ccc3ccc(C(=O)NCc4cccs4)cn23)CC1	.
Cc1ccc2cc(C3(O)CCN(C(=O)c4sccc4N)CC3)ccc2n1	.
O=S(=O)(N1CCOCC1)N1CCOC(c2ccn[nH]2)C1 (stereo not given)	.
Nc1nc(N)c2c(OCc3ccc(C(F)(F)F)cc3)cccc2n1	-74
Cc1nc(CNC(=O)CCc2c(C)nc(=O)[nH]c2C)cs1	.
Nc1nnc(Sc2nc3c(Cl)cc(Cl)cc3s2)s1	-85
CCN1C(=O)CCc2cc(NS(=O)(=O)c3ccccc3Cl)ccc21	.
CC(=O)C1C(=O)[C@@H]2[C@H]3c4c[nH]c5cccc(c45)C[C@H]3C(C)(C)N2C1=O (stereo not given in full)	-81!
SMILES	Tgondii IFNg
CC(C)c1ccc(NC(=O)Cn2c(=O)ccc3cc(S(=O)(=O)N4CCCC4)ccc32)cc1	-78
CC(C)CCN1Cc2c(C(=O)Nc3cccc(F)c3)ncn2-c2ccccc2S1(=O)=O	-83
COc1ccc(N2CCN(C(=O)Cn3ncc4c(N5CCC(C)CC5)ncnc43)CC2)cc1	.
COc1ccc(CN2CCc3nc(N4CCOCC4)nc(NC4CC4)c3C2)cc1	.
CCCNC(=O)N(C)C[C@@H]1Oc2cc(C#C[C@H](C)O)ccc2S(=O)(=O)N([C@@H](C)CO)C[C@H]1C	.
Cc1ccc(-c2ccnc(NCc3ccccc3-n3cncn3)n2)c(C)n1	.
COc1ccc(C(=O)c2ccc(C)cc2)c(O)c1	.
CN(C)c1ccc(CNC(=O)c2nc(Nc3ccc(F)cc3)c3ccccc3n2)cc1	.
COC(=O)c1c(NCc2ccccc2Cl)c2ccccc2[nH]c1=O	.
O=C(c1ccn[nH]1)N1CCC2(CC(=O)N(c3ccccc3)C2)C1 (stereo not given)	.
O=C(c1ccco1)N1CCCC2(CC(Oc3cccnc3)CO2)C1 (stereo not given)	.
CN1CCN(c2ncnc3ccc(-c4cccc5[nH]ccc45)cc23)CC1	-76
Cc1cccc(NC(=O)c2c(O)c3cccnc3n(-c3cccc(F)c3)c2=O)c1C	.
Cc1ccc(-c2nc(CN3CCN(C(=O)NC4CCCC4)CC3)c(C)o2)cc1	.
CCCc1cnc(-c2cccc3[nH]ccc23)nc1	.
CCc1nc(SCc2nnc(-c3ccc(C)cc3)o2)c2c(C)c(C)sc2n1	.
COc1ccc(-c2nnc(-c3nc(NCc4cccc(Cl)c4)c4ccccc4n3)o2)cc1	.
OC(CNC1CCC2(CCNCC2)CC1)c1ccccc1Cl (stereo not given)	.
O=C(Cn1ncc2c(N3CCCCCC3)ncnc21)NCc1ccc(F)cc1F	-93
COCC(=O)N1CCC2(CC1)CN(CCOCc1ccccc1)CCN2C	.
Cc1ccc(NC(=O)Nc2ccc(OCc3ccccc3)cc2)cc1NS(C)(=O)=O	.
COc1ccc(S(=O)(=O)N(C)Cc2nnc(-c3ccccc3)o2)cc1C(C)(C)C	.
Cc1cccc(CN(Cc2ccccc2)C(=O)CCc2ccncc2)n1	.
COc1ccc(CN(CCN(C)C)c2ccccn2)cc1	.
CCOC(=O)c1nc(N(Cc2cccs2)C2CCCC2)c2ccccc2n1	-76
SMILES	Tgondii IFNg
COc1ccc(Oc2ccc(NC(=O)C3C4CC5OC(=O)C3C5C4)cc2)cc1 (stereo not given)	.
CCOc1ccc(NC(=O)C(Cc2cccc(C)c2)c2nn[nH]n2)cc1 (stereo not given)	.
COc1ccc(-c2nc(CNS(=O)(=O)c3ccc(C)cc3C)c(C)o2)cc1	.
O=C1[C@@H]2C[C@H](O)CCN2C(=O)CN1CCC(c1ccccc1)c1ccccc1	.
CCc1cnc(N2C[C@@H]3CN(Cc4cccc(C)n4)C(=O)[C@@H]3C2)nc1	.
CCCc1cc(C(=O)N2CCCC(c3cc4ccccc4cn3)C2)n(C)n1 (stereo not given)	.
CCOC(=O)N1CCC(NCc2cncn2CC(C)C)CC1	.
Cc1nc2c(c(=O)[nH]1)CN(Cc1cccn1-c1cccnc1)CC2	.
COc1ccc(C)cc1NC(=O)Cn1ncc2c(N3CCOCC3)ncnc21	.
CCC(=O)N1CCOCC2(CN(Cc3ccccc3-c3ccco3)CCO2)C1 (stereo not given)	.
Cc1nn(-c2ccc(F)cc2)c(C)c1CNC(=O)COc1ccc2c(c1)OCO2	.
COc1ncc(C(=O)N2CCC(c3cc(C(C)C)n[nH]3)CC2)cn1	.
COc1ccc2oc(CNC(=O)C(C)n3ccnc3C(C)C)nc2c1 (stereo not given)	.
C[C@@H]1CN([C@H](C)CO)S(=O)(=O)c2ccc(C#CC3(O)CCCC3)cc2O[C@H]1CN(C)C(=O)Nc1cccc(F)c1	-90
O=C(CN1CCCC1c1ccccn1)N1CCOc2ccccc21 (stereo not given)	.
Cc1ccc2[nH]c3c(c2c1)CCNC3=O	-93
COc1cccc(-n2c(=O)c(C(=O)Nc3cccc(F)c3)c(O)c3cccnc32)c1	.
CCCN1C(=O)CCc2cc(NC(=O)c3cccc(C#N)c3)ccc21	.
COc1ccccc1-c1noc(Cc2ccc3c(c2)OCO3)n1	.
CC(C)c1ccc(S(=O)(=O)c2cnc(N3CCC(C(N)=O)(N4CCCCC4)CC3)nc2N)cc1	.
C#C[C@]1(OC(C)=O)CCC2C3CCC4=CC(=O)CC[C@@H]4C3CC[C@@]21C (stereo not given in full)	-82.5!
Cc1ncc(C(=O)Nc2ccccc2F)c(CCNC(=O)CC2CCCCC2)n1	.
O=C(CSC(=O)c1ccco1)Nc1cc(C(F)(F)F)cc(C(F)(F)F)c1	.
COc1cccc(S(=O)(=O)Nc2ccc3c(c2)C(=O)N(C)C[C@@H](OC)[C@@H](C)CN(Cc2ccccc2F)[C@H](C)CO3)c1	.
CO[C@H]1CC(O[C@@H]2/C(C)=C/C[C@@H]3C[C@@H](C[C@]4(CC[C@H](C)[C@@H](C5CCCCC5)O4)O3)OC(=O)[C@@H]3C=C(C)/C(=N/O)[C@H]4OC/C(=C\C=C\[C@@H]2C)[C@]43O)O[C@@H](C)C1O (stereo not given in full)	-79.6
Cc1oc(-c2ccc(OC(C)C)cc2)nc1CSc1nc2c(=O)[nH]cnc2n1C	.
O=C(Oc1cccccc1=O)c1ccccc1	.
Cc1ccc(NC(=O)Cn2ncc3c(N4CCN(c5ccccn5)CC4)ncnc32)cc1	.
Nc1ccccc1-c1nnc(-c2ccncc2)o1	.
N#Cc1cccc(NC(=O)Cn2c(=O)cc(C(=O)N3CCCCC3)c3ccccc32)c1	.
